Our source for the Percent Effect values is ChEMBL document CHEMBL3988442, “University of Dundee, Small-Polar-MMV Screening Library” (2021).

Set-up in all cases: scale not given: direction of the effect not stated beside the values
In test [1] the target is Protein translocase subunit SecA (Escherichia coli (strain K12)) (UniProt P10408). Put plainly: Assay to Identify E. coli SecA ATPase Inhibitors. The class given is functional. To be noted: 30 µM.
For test [2], the target named is T1, Ubiquitin-activating enzyme e1, putative (Leishmania donovani (strain BPK282A1)) (UniProt E9BSI1).
T1 sequence (whole entry): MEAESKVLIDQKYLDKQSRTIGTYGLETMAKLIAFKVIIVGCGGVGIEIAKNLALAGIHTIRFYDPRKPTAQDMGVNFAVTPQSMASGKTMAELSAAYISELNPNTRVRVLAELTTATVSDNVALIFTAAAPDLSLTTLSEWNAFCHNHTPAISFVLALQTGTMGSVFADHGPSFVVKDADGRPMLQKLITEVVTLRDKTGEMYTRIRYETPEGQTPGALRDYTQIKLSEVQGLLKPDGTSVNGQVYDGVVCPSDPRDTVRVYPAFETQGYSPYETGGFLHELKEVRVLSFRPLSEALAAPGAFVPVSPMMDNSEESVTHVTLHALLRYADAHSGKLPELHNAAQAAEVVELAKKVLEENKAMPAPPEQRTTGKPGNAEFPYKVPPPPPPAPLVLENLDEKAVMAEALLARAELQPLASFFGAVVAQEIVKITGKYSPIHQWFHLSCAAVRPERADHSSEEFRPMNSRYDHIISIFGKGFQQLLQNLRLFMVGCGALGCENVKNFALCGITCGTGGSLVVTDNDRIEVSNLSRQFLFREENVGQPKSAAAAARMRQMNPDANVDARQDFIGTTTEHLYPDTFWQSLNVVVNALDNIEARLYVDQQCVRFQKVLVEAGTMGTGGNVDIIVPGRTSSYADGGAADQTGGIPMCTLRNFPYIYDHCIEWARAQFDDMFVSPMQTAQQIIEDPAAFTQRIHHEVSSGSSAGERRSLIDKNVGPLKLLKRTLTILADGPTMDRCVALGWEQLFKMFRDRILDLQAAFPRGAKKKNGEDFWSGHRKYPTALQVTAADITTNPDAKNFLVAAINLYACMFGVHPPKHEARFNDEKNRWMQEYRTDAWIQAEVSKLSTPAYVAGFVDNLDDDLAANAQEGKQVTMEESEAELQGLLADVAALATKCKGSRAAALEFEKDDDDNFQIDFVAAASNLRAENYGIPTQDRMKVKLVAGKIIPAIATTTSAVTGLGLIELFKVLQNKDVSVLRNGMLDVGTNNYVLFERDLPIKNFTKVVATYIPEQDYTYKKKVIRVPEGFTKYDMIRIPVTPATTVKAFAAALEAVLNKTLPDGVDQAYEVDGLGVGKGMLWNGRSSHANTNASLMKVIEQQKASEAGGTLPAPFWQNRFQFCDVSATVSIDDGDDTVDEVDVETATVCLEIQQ
Put plainly: Leishmania donovani Ubiquitin Activating Enzyme (LdE1). The class given is functional. As to conditions: 30 µM.

The target in test [3] is AMP-activated protein kinase, AMPK (Homo sapiens) (UniProt P54646+O43741+P54619+Q9UGJ0+Q9Y478+Q13131+Q9UGI9). Nature of the test: AMP-dependent Kinase enzyme assay. An in vitro enzyme assay that detects ADP turnover that is directly proportional to AMPK activity. This uses naive AMPK that is activated during the assay with MK-8722. The class given is functional. As to conditions: 30 µM.

Test [4] addresses Sialic acid-binding Ig-like lectin 9 (Homo sapiens) (UniProt Q9Y336). Nature of the test: Hs-Siglec9 ALPHAscreen SOP 20170721. To be noted: 10 µM. (Alpha assays give light when donor and acceptor beads are brought close together.)
For a further test, the system named is Trypanosoma cruzi. Nature of the test: Trypanosoma cruzi phosphomannomutase and mannose-1-phosphate guanylyltransferase assay. The class given is functional. As to conditions: 10 µM.
For test [5], the target named is T2, Arginase-2, mitochondrial (Homo sapiens) (UniProt P78540).
T2 sequence (whole entry): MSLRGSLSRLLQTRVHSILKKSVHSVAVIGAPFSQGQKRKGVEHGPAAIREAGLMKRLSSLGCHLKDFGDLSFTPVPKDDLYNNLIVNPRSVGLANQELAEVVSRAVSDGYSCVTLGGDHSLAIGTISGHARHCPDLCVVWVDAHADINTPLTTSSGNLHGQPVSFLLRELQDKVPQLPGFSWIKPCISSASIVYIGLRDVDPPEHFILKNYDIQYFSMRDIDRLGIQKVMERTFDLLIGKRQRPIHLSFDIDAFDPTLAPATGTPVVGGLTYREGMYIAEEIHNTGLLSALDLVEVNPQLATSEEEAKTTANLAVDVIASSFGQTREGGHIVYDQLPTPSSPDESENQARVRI
Nature of the test: in vitro enzyme assay to detect the production of urea directly proportional to the activity of Arginase II. Also: in the data most compounds retested in dose-response had high values. Format: functional. As to conditions: 33.3 µM.

Test [6] deals with T3, Proteasome subunit beta (Trypanosoma cruzi) (UniProt O96673).
T3 sequence (whole entry): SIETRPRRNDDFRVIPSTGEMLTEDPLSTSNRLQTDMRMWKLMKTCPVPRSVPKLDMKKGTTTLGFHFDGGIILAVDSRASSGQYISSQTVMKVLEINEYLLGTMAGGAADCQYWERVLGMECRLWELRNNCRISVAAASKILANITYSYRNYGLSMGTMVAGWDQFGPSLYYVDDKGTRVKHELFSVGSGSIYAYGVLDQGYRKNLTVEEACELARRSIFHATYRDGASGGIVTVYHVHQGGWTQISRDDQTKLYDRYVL
Put plainly: Trypanosoma cruzi proteasome chymotrypsin-like activity (TcProtChymo) assay. Also: in the data most compounds retested in dose-response had high values. Format: functional. To be noted: 9.37 µM.

The species named for the next test is Homo sapiens. Put plainly: To identify inhibition of the IFN signalling (Jak-Stat) pathway via expression of an eGFP reporter gene under the control of an IFN-stimulated response element (ISRE) containing MxA promoter. As to conditions: 30 µM. The class given is functional.
The target in test [7] is T4, Tyrosyl-tRNA synthetase, putative (Trypanosoma cruzi (strain CL Brener)) (UniProt Q4DSP6).
T4 sequence (whole entry): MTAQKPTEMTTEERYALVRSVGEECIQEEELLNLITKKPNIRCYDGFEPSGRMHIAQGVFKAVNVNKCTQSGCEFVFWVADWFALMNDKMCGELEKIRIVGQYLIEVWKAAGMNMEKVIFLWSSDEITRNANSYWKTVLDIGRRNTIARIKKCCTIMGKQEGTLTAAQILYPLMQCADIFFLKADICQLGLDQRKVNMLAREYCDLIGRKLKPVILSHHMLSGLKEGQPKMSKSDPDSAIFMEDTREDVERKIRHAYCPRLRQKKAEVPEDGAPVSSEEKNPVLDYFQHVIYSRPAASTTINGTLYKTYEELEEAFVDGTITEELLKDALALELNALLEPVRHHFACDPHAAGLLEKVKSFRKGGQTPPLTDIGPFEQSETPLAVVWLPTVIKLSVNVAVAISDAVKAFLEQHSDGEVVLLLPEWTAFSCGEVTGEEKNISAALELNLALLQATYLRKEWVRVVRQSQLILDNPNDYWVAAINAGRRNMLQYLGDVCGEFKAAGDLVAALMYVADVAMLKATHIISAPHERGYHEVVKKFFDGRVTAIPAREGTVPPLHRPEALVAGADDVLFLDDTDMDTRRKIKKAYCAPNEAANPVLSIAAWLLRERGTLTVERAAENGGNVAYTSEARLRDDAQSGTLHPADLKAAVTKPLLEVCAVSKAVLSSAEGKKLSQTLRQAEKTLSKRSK
Put plainly: Trypanosoma cruzi tyrosyl tRNA synthetase (TcYRS) _High Tyrosine SOP. Also: in the data most compounds retested in dose-response had high values. The class given is functional. As to conditions: 30 µM.

Test [8] has as its target T4, Tyrosyl-tRNA synthetase, putative (Trypanosoma cruzi (strain CL Brener)). Nature of the test: Trypanosoma cruzi tyrosyl tRNA synthetase (TcYRS) SOP. Format: functional. To be noted: 30 µM.
Test [9] addresses Chromo domain-containing protein 1 (Saccharomyces cerevisiae (strain ATCC 204508 / S288c) (Baker's yeast)) (UniProt P32657). Put plainly: ScCHD-1 Enzyme Inhibition Assay. Also: in the data most compounds retested in dose-response had high values. To be noted: 30 µM. The class given is functional.

The structures appear in SMILES notation. For some of these results: Potency and affinity values are given separately.

Sequence of Protein translocase subunit SecA (Escherichia coli (strain K12)) (P10408 whole entry): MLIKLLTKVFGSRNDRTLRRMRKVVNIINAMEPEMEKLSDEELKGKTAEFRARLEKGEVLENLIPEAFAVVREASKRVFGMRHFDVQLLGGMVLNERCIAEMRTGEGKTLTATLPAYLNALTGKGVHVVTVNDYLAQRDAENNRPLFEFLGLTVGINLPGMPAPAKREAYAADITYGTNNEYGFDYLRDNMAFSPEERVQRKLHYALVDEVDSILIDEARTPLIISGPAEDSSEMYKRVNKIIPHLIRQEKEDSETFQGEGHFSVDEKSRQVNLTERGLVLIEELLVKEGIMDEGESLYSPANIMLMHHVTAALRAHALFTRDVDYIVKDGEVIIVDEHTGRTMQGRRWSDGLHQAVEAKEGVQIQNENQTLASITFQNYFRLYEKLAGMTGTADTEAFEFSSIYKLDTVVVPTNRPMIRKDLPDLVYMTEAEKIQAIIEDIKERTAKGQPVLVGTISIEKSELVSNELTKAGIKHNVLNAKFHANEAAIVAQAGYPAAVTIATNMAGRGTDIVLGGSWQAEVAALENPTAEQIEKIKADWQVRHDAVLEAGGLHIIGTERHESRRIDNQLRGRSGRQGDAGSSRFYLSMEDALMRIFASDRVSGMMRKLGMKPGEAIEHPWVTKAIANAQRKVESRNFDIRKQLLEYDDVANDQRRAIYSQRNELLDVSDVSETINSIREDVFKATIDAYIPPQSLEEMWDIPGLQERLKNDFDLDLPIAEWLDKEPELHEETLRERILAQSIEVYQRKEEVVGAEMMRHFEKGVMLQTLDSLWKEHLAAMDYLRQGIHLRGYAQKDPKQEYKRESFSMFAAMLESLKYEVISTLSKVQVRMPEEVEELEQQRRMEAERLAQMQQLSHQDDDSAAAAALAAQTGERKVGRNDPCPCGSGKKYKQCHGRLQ
Sequence of Chromo domain-containing protein 1 (Saccharomyces cerevisiae (strain ATCC 204508 / S288c) (Baker's yeast)) (P32657 whole entry, the tested form may be a part): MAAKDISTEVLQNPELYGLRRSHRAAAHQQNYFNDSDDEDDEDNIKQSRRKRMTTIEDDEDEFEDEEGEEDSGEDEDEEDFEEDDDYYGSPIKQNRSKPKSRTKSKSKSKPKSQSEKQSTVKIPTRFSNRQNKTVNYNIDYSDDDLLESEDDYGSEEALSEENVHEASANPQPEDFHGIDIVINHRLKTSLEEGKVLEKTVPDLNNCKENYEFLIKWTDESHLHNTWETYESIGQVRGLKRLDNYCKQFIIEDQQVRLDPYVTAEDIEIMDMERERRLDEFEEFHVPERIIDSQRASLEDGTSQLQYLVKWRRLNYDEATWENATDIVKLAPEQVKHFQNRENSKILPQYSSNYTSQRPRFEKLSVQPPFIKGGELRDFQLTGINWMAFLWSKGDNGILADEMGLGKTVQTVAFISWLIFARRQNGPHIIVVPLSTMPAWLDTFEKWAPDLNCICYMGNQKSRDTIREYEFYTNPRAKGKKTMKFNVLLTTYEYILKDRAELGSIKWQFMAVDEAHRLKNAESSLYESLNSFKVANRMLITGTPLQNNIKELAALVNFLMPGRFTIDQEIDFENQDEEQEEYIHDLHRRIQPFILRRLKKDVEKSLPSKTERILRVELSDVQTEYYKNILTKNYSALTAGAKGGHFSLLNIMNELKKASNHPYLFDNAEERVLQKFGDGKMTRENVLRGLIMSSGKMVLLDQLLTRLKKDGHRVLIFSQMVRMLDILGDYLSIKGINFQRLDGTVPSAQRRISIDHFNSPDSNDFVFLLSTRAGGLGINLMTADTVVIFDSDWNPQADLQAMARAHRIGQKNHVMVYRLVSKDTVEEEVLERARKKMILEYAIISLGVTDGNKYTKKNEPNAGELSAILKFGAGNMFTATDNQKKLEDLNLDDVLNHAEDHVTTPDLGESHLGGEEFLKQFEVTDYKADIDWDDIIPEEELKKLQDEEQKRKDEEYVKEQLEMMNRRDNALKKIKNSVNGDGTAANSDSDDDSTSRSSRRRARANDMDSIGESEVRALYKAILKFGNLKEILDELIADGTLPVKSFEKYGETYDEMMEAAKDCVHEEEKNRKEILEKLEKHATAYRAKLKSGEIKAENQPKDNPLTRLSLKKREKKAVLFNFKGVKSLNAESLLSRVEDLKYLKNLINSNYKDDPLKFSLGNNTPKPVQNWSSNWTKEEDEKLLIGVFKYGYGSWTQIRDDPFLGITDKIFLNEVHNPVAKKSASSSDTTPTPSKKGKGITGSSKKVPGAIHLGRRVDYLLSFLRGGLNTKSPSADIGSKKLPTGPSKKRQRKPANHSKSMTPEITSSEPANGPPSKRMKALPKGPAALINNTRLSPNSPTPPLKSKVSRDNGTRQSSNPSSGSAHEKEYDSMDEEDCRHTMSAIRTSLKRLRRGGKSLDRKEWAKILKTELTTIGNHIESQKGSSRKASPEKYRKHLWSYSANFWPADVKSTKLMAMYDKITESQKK
Sequence of Sialic acid-binding Ig-like lectin 9 (Homo sapiens) (Q9Y336 whole entry): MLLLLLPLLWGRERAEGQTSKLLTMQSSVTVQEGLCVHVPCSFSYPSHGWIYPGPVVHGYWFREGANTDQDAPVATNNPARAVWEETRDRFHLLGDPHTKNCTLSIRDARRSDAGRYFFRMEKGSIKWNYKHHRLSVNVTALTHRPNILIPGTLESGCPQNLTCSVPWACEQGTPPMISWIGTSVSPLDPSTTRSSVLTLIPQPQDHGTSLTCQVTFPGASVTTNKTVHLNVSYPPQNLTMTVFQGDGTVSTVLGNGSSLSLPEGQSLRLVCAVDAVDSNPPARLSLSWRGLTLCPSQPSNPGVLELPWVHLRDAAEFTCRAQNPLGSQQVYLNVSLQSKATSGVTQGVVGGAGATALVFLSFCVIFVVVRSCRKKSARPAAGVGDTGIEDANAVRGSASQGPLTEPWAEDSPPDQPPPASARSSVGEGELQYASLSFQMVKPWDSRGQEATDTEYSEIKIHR

As to `CCOCC(=O)N1C[C@@H]2COC[C@H](c3nc(C)no3)[C@@H]2C1`, the Percent Effect was -1.23% in test [1]; -5.41% in [2]; 5.84% in test [3]; -1.1% in test [4]; 0.586% with Trypanosoma cruzi; 2.5% in [5]. In addition, the Percent Effect is 9.21% in [6]; 1.97% in the test listed under Homo sapiens; -15.8% in test [7]; -1.22% in [8]; -2.33% in [9].

As to `C=C(C)COCCNC(=O)C1CCCN1C(C)=O` (stereo unspecified), the Percent Effect in test [1] was -2.72%; in [2] it was 18.2%; in test [3] it was -0.215%; in test [4], 2.93%; in the test on Trypanosoma cruzi, 7.3%; in [5], -1.78%. Also, the Percent Effect was 5.41% in test [6]; 6.11% in the test listed under Homo sapiens; 5.83% in test [7]; 21.9% in test [8]; -8.29% in test [9].

In the case of `Cc1cc(C)c2nc(CN3CCOC(CCO)C3)cc(O)c2c1` (stereo unspecified), the Percent Effect in [1] was -2.9%; in test [2] it was 2.7%; in test [3] it was -1.47%; in [4], 5.2%; with Trypanosoma cruzi it was 0.965%; in test [5], -2.38%. In addition, the Percent Effect in test [6] was 10.3%; in the test filed under Homo sapiens, -6.99%; in test [7] it was 4.76%; in test [8], 14.6%; in test [9], -1.34%.

`CCC(CC)C(CNC(=O)Nc1ccc(C)cc1)N1CCOCC1` (stereo unspecified): the Percent Effect in test [1] is -3.76%; in test [2], 22.8%; in test [3], -8.69%; in test [4] it was -4.59%; in the test with Trypanosoma cruzi, 4.63%; in test [5], -0.76%. The Percent Effect in test [6] is 3.52%; in the test listed under Homo sapiens, 5.24%; in [7], -25.1%; in test [8] it was 21.5%; in test [9], -8.39%.

In the case of `CC1c2ncc(COc3cccnc3)n2CCN1C(=O)Cc1ccco1` (stereo unspecified), the Percent Effect in test [1] is -6.11%; in test [2], 6.67%; in test [3] it was 2.02%; in test [4], 6.28%; in the test on Trypanosoma cruzi, -2.36%; in test [5], -3.7%. Further, the Percent Effect was 6.84% in [6]; -8.23% in the test listed under Homo sapiens; 2.12% in test [7]; 7.69% in test [8]; 0.38% in test [9].

For `COc1cccc(COCC(=O)N2CCCC(N3CCCC3)CC2)c1` (stereo unspecified), the Percent Effect was -1.29% in test [1]; -10.5% in test [2]; 4.62% in test [3]; -2.23% in [4]; 2.26% in the test on Trypanosoma cruzi; 0% in [5]. Further, the Percent Effect in test [6] is 6.52%; in the test filed under Homo sapiens it was -5.01%; in test [7], 14.2%; in test [8], 7.32%; in [9] it was -0.94%.

With `COCC1CN(Cc2ccc(C)o2)Cc2cn(C)nc21` (stereo unspecified), the Percent Effect was -1.58% in test [1]; 10.7% in test [2]; -0.404% in [3]; 16.5% in [4]; -0.965% in the test on Trypanosoma cruzi; -18.5% in test [5]. The Percent Effect in test [6] was 5.13%; in the test listed under Homo sapiens it was -4.89%; in [7] it was 10.4%; in test [8], 20%; in test [9], -7.5%.

On to `CCCn1c(C)c(CC(=O)NC)c2c1CC(C)(C)CC2=O`, for which the Percent Effect in test [1] was -4.47%; in [2], 2.6%; in test [3], -16%; in [4], 0.225%; with Trypanosoma cruzi it was -1.08%; in [5], -6.9%. Further, the Percent Effect in [6] is 2.66%; in the test listed under Homo sapiens it was 2.97%; in test [7] it was 5.38%; in [8], 8.64%; in [9], 2.86%.

Regarding `CC(C)(C)OC(=O)N1CCN(C(=O)c2sccc2C2CC2)CC1`, the Percent Effect in [1] is -1.99%; in test [2], 8.86%; in [3], 5.24%; in test [4] it was 1.31%; in the test with Trypanosoma cruzi, -2.56%; in test [5] it was 9.25%. Further, the Percent Effect in test [6] was 6.17%; in the test listed under Homo sapiens, -13.8%; in [7], 3.12%; in test [8], 5.06%; in [9] it was -5.68%.

As for `CCc1nnc2n1CCN(C(=O)c1cc(Br)c[nH]1)C2`, the Percent Effect in [1] is -5.48%; in test [2] it was 23.4%; in test [3] it was -0.82%; in [4] it was 9.55%; in the test on Trypanosoma cruzi, 8.05%; in [5], -1.78%. For the same molecule, the Percent Effect in test [6] is 13%; in the test filed under Homo sapiens, -20.8%; in test [7] it was 9.71%; in [8] it was 19.5%; in [9], -10.3%.

Take `CC(O)CN1CCN(C(=O)c2cc3ccccc3[nH]c2=O)CC1` (stereo unspecified): the Percent Effect in [1] was -2.78%; in test [2] it was 2.63%; in test [3], -2.27%; in [4], 10.3%; with Trypanosoma cruzi, -3.8%; in [5], -4.73%. For the same molecule, the Percent Effect was 13.1% in test [6]; -25.9% in the test listed under Homo sapiens; 1.06% in test [7]; -5.2% in [8]; -3.52% in test [9].
